These results are taken from PubChem BioAssay AID1671448 (Corson Lab, School of Medicine, Indiana University, 2021).

Each structure is given as a SMILES string. The whole screen tested about 20,000 compounds, of which about 660 (3.3%) were called active.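 Rule for the calls: active = enzyme reaction rate more than 3 SD below the solvent-only control wells on the same plate; inactive = the rest.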 Only a selection was taken, and actives are over-represented in it overall.

Sequence of Ferrochelatase, mitochondrial (Homo sapiens) (P22830 whole entry, looked up): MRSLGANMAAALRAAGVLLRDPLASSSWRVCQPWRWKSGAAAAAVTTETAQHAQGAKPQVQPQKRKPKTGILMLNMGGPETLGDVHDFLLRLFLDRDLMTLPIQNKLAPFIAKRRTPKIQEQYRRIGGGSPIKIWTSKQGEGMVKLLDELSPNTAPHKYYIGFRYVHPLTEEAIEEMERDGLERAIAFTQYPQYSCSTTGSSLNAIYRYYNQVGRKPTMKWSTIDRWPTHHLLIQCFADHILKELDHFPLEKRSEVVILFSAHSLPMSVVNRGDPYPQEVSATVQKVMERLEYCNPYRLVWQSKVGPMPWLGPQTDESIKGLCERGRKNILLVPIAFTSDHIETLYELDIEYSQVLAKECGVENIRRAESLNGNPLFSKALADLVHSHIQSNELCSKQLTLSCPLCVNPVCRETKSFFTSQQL

This experiment concerns the target Ferrochelatase, mitochondrial (Homo sapiens) (UniProt P22830). Description: inhibitors of human ferrochelatase, primary screen, biochemical, purified FECH, Ni-mesoporphyrin absorbance (AID 1671448). As to conditions: Ni-mesoporphyrin absorbance 550 nm, screened at 10 µM (by protocol).
As to `COc1ccccc1-c1nc(Cn2c(=O)c3cnc(-c4ccc(Cl)cc4)nc3n(C)c2=O)c(C)o1`, the call was inactive. For `CCC1=C(c2ccc(OC)cc2)S(=O)(=O)N(CC(=O)Nc2cccc(Cl)c2)C1=O`, the outcome was inactive.

Regarding `CCc1cccc(NS(=O)(=O)c2ccc3c(c2)CCN3C(=O)CCC(=O)N2CCOCC2)c1`, the outcome was inactive. `Cc1cc(C)cc(CCC(=O)NC(C)c2n[nH]c(C)n2)c1` (configuration not stated): the compound was classed as inactive. `CCc1ccc(NC(=O)CN2CCN(Cc3cccc(C)c3)S2(=O)=O)cc1`: the compound was called active. Take `Cc1ccc(S(=O)(=O)N2CCN(c3cc(-c4ccc(F)cc4)ncn3)CC2)cc1C`: the compound was classed as inactive.

Turning to `CC(Cc1ccc2c(c1)OCO2)CN1CCC(NS(C)(=O)=O)CC1` (configuration not stated), the compound was classed as inactive.

Regarding `O=C(Nc1nc2n(n1)C(c1ccc(F)cc1)C=C(c1ccc(Cl)cc1)N2)c1cccnc1` (configuration not stated), the outcome was inactive.

As for `Cc1cc2nc(COc3ccc(Cl)cc3NC(=O)COc3ccccc3C)cc(=O)n2o1`, the call was inactive. Next, `COc1ccc(-c2cc3n(n2)CCC(=O)N3Cc2ccc(C(=O)NCCN3CCCC3)cc2)cc1`: “inactive”. With `O=C(CN1CCCN(Cc2cccc(F)c2)S1(=O)=O)Nc1ccc(Br)cc1`, the result was inactive.

Turning to `CNCc1cc(-c2ccc(C)c3ncccc23)ccc1OC`, the compound was classed as inactive.

Turning to `CCOc1ccc(N2CC(NC(=O)CC)CC2=O)cc1` (configuration not stated), the result was inactive. In the case of `COc1cccc(C(=O)N(Cc2nc3nc(C)cc(C)n3n2)c2ccccc2)c1`, the compound was classed as inactive.

In the case of `COc1ccc(Nc2cc(C)nc(Nc3ccc(NC(=O)c4ccc(C)cc4)cc3)n2)cc1`, the compound was classed as inactive. On to `O=C(Nc1nc2n(n1)C(c1ccc(Cl)cc1)C=C(c1ccc(Cl)cc1)N2)c1ccccc1` (configuration not stated), for which the outcome was inactive. In the case of `CCOC1CCN(Cc2cc3cc4c(cc3[nH]c2=O)CCC4)CC1`, the compound was called inactive.

In the case of `c1ccc(C2CCN(CCn3ccnc3C3CC3)C2)cc1` (configuration not stated), the result was inactive.

As for `CCCCN(C)c1nc(Nc2ccc(OC)cc2)c2cnn(-c3ccccc3)c2n1`, the outcome was active. As for `CC(COc1ccccc1)NCc1nnc(-c2ccccc2)o1` (configuration not stated), the compound was classed as active. Regarding `C=CCOc1c(Cl)cc(C(=O)NCCc2cnc[nH]2)cc1Cl`, the call was inactive. Next, `CC(C)c1c(-c2ccccc2)ncn1CC(=O)N1CCNCC1`: “inactive”; `Cc1ccc(Cn2c(CCNC(=O)Nc3cc(C)ccc3C)nc3cccnc32)cc1`: “inactive”.

Turning to `O=C(NCc1ccccn1)C1CCN(c2ccc(-c3ccc(Br)s3)nn2)CC1`, the compound was classed as inactive.

Take `O=C1CN(Cc2c(F)cccc2Cl)S(=O)(=O)c2ccccc2N1Cc1ccccc1`: the outcome was inactive. Next, `CCOc1ccc(CCNC(=O)CN2C(=O)C=C(CC(=O)OC)Nc3ccccc32)cc1OCC`: “inactive”.

Regarding `O=S(=O)(NCCn1c(-c2ccccc2)nc2cccnc21)c1ccc(C2CCCCC2)cc1`, the outcome was inactive.

In the case of `COc1ccc(OC)c(S(=O)(=O)Nc2ccc(Sc3c(C)c(C)nc4ncnn34)cc2)c1`, the compound was called inactive. Next, `NC(=O)c1cccc(CC2CCN(C(=O)CCc3cn4ccccc4n3)C2)c1` (configuration not stated): “inactive”; `C=CCn1c(=O)c2cnc(-c3ccc(Cl)cc3)nc2n(C)c1=O`: “active”. Take `COc1ccccc1-c1cc2n(C)c(C)c(CCC(=O)Nc3ccccc3F)c(=O)n2n1`: the result was inactive. As for `CCOC(=O)N1CCC(NCc2ccccc2-n2ccnc2C)CC1`, the entry is “inactive”; as for `CC(=O)N1CCN(Cc2nc3c(C)c(C)ccc3[nH]2)CC1`, “inactive”. As for `CCN(CC)Cc1cnc2c(C(=O)N3CCC(Cn4cccn4)CC3)cnn2c1`, the result was active. As for `Cc1ccc(C2=CC(c3ccc(F)cc3)n3nc(NC(=O)CC(C)C)nc3N2)cc1` (configuration not stated), the entry is “inactive”. As for `CCC1(CC)CN(C(=O)c2nnc(COC)o2)CCO1`, the entry is “inactive”; as for `Cc1noc(C)c1S(=O)(=O)N1CC(c2cccnc2)C1`, “inactive”.

In the case of `CSC(C)(C)CC(C)NCC(=O)Nc1ccccc1C` (configuration not stated), the result was inactive. Next, `O=C(c1csc(S(=O)(=O)NCc2ccc(F)cc2)c1)N1CCCC1`: “inactive”; `Cc1ccc(OCC(=O)Nc2cc(C)nn2-c2ncnc3c2cnn3-c2cccc(C)c2C)cc1`: “inactive”. As to `CCN(CC)CCNc1nc(Nc2cccc(C)c2)c2cnn(-c3ccccc3)c2n1`, the compound was classed as inactive. Next, `Cc1ccc(-n2c(=O)n(C)c3c(C(N)=O)nc(-c4ccc(Cl)cc4)nc32)cc1C`: “inactive”; `Cc1ccc2c(CC(=O)NCc3csc(C)n3)cc(=O)oc2c1`: “inactive”; `CC(C)(C)c1ccc(-c2nc3nc(CNc4ccccc4Cl)cc(=O)n3[nH]2)cc1`: “active”. As for `COCCN1CCCC(O)(CN2CCN(c3nc4ccccc4o3)CC2)C1=O` (configuration not stated), the entry is “inactive”. Next, `Cc1ccc(CSc2ncc(Cl)c(C(=O)Nc3ccc(S(N)(=O)=O)cc3)n2)cc1`: “inactive”; `CC(C)CNc1nc(Nc2ccc(Cl)cc2)c2cnn(-c3ccccc3)c2n1`: “inactive”.

Turning to `O=C(CN1CCN(Cc2ccccc2Cl)S1(=O)=O)Nc1ccc2c(c1)OCCO2`, the compound was classed as inactive. Take `Cc1nc2nc(-c3ccccc3)nn2c(Sc2ccccc2NC(=O)c2ccc(Cl)cc2)c1C`: the call was inactive. As for `O=C(c1ccncc1)N1CC[C@@H](c2ccc3ccccc3c2)[C@H](O)C1`, the entry is “inactive”; as for `CCOC(=O)Cn1c(=O)n(-c2ccc(C)c(C)c2)c2nc(-c3ccccc3C)nc(C(N)=O)c21`, “inactive”; as for `CC(C)CN1CCOC(CCNC(=O)c2cncs2)C1` (configuration not stated), “inactive”. Next, `CCc1nc2nc(C)[nH]n2c(=O)c1NC(=O)Nc1cccc(C(F)(F)F)c1`: “inactive”; `O=C(C1CCCN(C2CCN(Cc3cccnc3)CC2)C1)N1CC=CC1` (configuration not stated): “inactive”.

As to `CC(C)c1nccn1Cc1nc2ccccc2c(=O)[nH]1`, the call was inactive.

For `CCc1c(C)nc2ncnn2c1Sc1ccc(NC(=O)Cc2cccs2)cc1`, the compound was called inactive. For `CCOc1ccc(NC(=O)Nc2c(C)nc3nc(C4CC4)[nH]n3c2=O)cc1`, the outcome was inactive. As for `CCOc1cc(-c2c(-c3ccccc3)ncn2Cc2c(C)n[nH]c2C)ccc1OC`, the entry is “inactive”. `Cc1ccc(C)c(N2C(=O)N(Cc3cc(F)cc(F)c3)c3ccccc3S2(=O)=O)c1`: the call was active. Next, `OCc1csc(N2CCC(CO)(Cc3ccccc3Cl)CC2)n1`: “inactive”. As to `COC(C)(C)Cn1ccnc1-c1ccc(Oc2ncccn2)cc1`, the compound was called inactive.

As to `O=C(O)c1cccnc1CN1CCN(Cc2ccc3c(c2)OCO3)CC1`, the result was inactive.

For the compound `Cn1c(=O)n(CC(=O)NCc2cccs2)c(=O)c2cnc(-c3ccccc3)nc21`, the compound was called inactive. As for `CCc1cc(Sc2ccccc2NC(=O)Cc2ccccc2)n2nc(C)nc2n1`, the entry is “inactive”; as for `CCOc1ccc(N(Cc2nc3nc(C)cc(C)n3n2)C(=O)c2ccco2)cc1`, “inactive”; as for `CCOC(=O)CCc1c(C)nc2nc(CNc3ccccc3F)[nH]n2c1=O`, “active”. Consider `COc1ccccc1C(=O)Nc1ccccc1Sc1c(C)c(C)nc2nc(-c3ccccc3)nn12`, for which the result was inactive.
